Test results from PubChem BioAssay (NCI).
About 83,000 compounds went through this panel and 20% of them were active in at least one assay; those are over-represented in the sample as a whole.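 Each cell line was grown in a 96-well plate and treated with one concentration of compound for 48 hours. Values below 10 were considered active.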 Activity calls are given as the source filed them.

Assays:
Experiment in all cases: NCI-60 one-dose screen, 48 h (100 = growth as untreated, 0 = no growth, -100 = all killed)
Details in all cases: 10 µM unless noted
SR leukemia = tested on: SR leukemia
RPMI-8226 leukemia = tested on: RPMI-8226 leukemia
OVCAR-8 ovarian = tested on: OVCAR-8 ovarian
OVCAR-5 ovarian = tested on: OVCAR-5 ovarian
OVCAR-4 ovarian = tested on: OVCAR-4 ovarian
SK-OV-3 ovarian = tested on: SK-OV-3 ovarian
IGROV1 ovarian = tested on: IGROV1 ovarian
OVCAR-3 ovarian = tested on: OVCAR-3 ovarian
HS 578T breast = tested on: HS 578T breast
NCI/ADR-RES ovarian = tested on: NCI/ADR-RES ovarian
T-47D breast = tested on: T-47D breast
BT-549 breast = tested on: BT-549 breast
MDA-MB-435 melanoma = tested on: MDA-MB-435 melanoma
SW-620 colon = tested on: SW-620 colon
MCF7 breast = tested on: MCF7 breast
HCT-116 colon = tested on: HCT-116 colon
HCC-2998 colon = tested on: HCC-2998 colon
KM12 colon = tested on: KM12 colon

Measured: growth

COC(=O)CNC(=O)C(=O)c1c(O)c(O)c(C(C)C)c2cc(C)c(-c3c(C)cc4c(C(C)C)c(O)c(O)c(C(=O)C(=O)NCC(=O)OC)c4c3O)c(O)c12
inactive: SR leukemia 15% | RPMI-8226 leukemia 20.4% | OVCAR-8 ovarian 13% | OVCAR-5 ovarian 30.4% | IGROV1 ovarian 21.1% | OVCAR-3 ovarian 18% | HS 578T breast 20.2% | NCI/ADR-RES ovarian 20.9% | T-47D breast 16% | BT-549 breast 30.2% | MDA-MB-435 melanoma 55.1% | SW-620 colon 16% | MCF7 breast 18% | HCT-116 colon 11% | HCC-2998 colon 33.8% | KM12 colon 16.1%
active: OVCAR-4 ovarian -5.2% | SK-OV-3 ovarian 6.72%

CCCCCOC(=O)c1cccc(NC(=O)CN(CC)CC)c1
inactive: SR leukemia 78.3% | RPMI-8226 leukemia 96.7% | OVCAR-8 ovarian 103% | OVCAR-5 ovarian 107% | OVCAR-4 ovarian 119% | SK-OV-3 ovarian 94.9% | IGROV1 ovarian 107% | OVCAR-3 ovarian 113% | HS 578T breast 111% | NCI/ADR-RES ovarian 105% | T-47D breast 91.9% | BT-549 breast 72.6% | MDA-MB-435 melanoma 101% | SW-620 colon 105% | MCF7 breast 103% | HCT-116 colon 74.9% | HCC-2998 colon 98.9% | KM12 colon 104%

OC(CBr)c1ccnc2ccccc12 (stereo not drawn)
inactive: SR leukemia 98.7% | RPMI-8226 leukemia 87.4% | OVCAR-8 ovarian 98.2% | OVCAR-5 ovarian 106% | OVCAR-4 ovarian 110% | SK-OV-3 ovarian 105% | IGROV1 ovarian 102% | OVCAR-3 ovarian 106% | HS 578T breast 99.6% | NCI/ADR-RES ovarian 101% | T-47D breast 89.1% | BT-549 breast 92% | MDA-MB-435 melanoma 100% | SW-620 colon 104% | MCF7 breast 96.3% | HCT-116 colon 90.7% | HCC-2998 colon 103% | KM12 colon 99.3%

Cc1nc(Nc2cccc(NC(=O)Nc3ccc(Cl)cc3)c2)c2ccccc2n1
inactive: SR leukemia 22.1% | RPMI-8226 leukemia 66.8% | OVCAR-8 ovarian 93.9% | OVCAR-5 ovarian 106% | OVCAR-4 ovarian 47.8% | SK-OV-3 ovarian 97.8% | IGROV1 ovarian 102% | OVCAR-3 ovarian 90.7% | HS 578T breast 104% | NCI/ADR-RES ovarian 87.4% | T-47D breast 71.2% | BT-549 breast 101% | MDA-MB-435 melanoma 79.3% | SW-620 colon 46.7% | MCF7 breast 78.1% | HCT-116 colon 67.1% | HCC-2998 colon 106% | KM12 colon 69.7%

CN1CCN(c2ccc(Nc3ncc(Cl)c(NC[C@@H]4CCCO4)n3)cc2)CC1
active: SR leukemia -0.801% | HS 578T breast 6.95% | SW-620 colon 7.44% | MCF7 breast 9.61% | HCT-116 colon 4.74% | KM12 colon 9.71%
inactive: RPMI-8226 leukemia 29.5% | OVCAR-8 ovarian 27.5% | OVCAR-5 ovarian 18.1% | OVCAR-4 ovarian 29.7% | SK-OV-3 ovarian 28.6% | IGROV1 ovarian 23.4% | OVCAR-3 ovarian 42.8% | NCI/ADR-RES ovarian 31.3% | T-47D breast 62.2% | BT-549 breast 33.3% | MDA-MB-435 melanoma 44% | HCC-2998 colon 60.7%

CSc1nc(N)c(CNC(C)c2ccccc2)c(=O)n1C (stereo not drawn)
inactive: SR leukemia 103% | RPMI-8226 leukemia 109% | OVCAR-8 ovarian 97.9% | OVCAR-5 ovarian 91.7% | OVCAR-4 ovarian 104% | SK-OV-3 ovarian 97.5% | IGROV1 ovarian 101% | OVCAR-3 ovarian 110% | HS 578T breast 99.6% | NCI/ADR-RES ovarian 100% | T-47D breast 97.2% | BT-549 breast 96.1% | MDA-MB-435 melanoma 98.4% | SW-620 colon 107% | MCF7 breast 93.5% | HCT-116 colon 92.2% | HCC-2998 colon 101% | KM12 colon 106%

[2H]c1nc(Nc2ncc(F)c(-c3cc(F)c4nc(C)n(C(C)C)c4c3)n2)c([2H])c([2H])c1CN1CCN(C([2H])([2H])C([2H])([2H])[2H])CC1
inactive: SR leukemia 36.3% | RPMI-8226 leukemia 42.8% | OVCAR-8 ovarian 67.1% | OVCAR-5 ovarian 55.6% | OVCAR-4 ovarian 74.2% | SK-OV-3 ovarian 18.8% | IGROV1 ovarian 47.3% | OVCAR-3 ovarian 71% | HS 578T breast 35.7% | NCI/ADR-RES ovarian 81% | T-47D breast 54.6% | BT-549 breast 51.3% | MDA-MB-435 melanoma 51.7% | SW-620 colon 43.5% | MCF7 breast 30.3% | HCT-116 colon 26.1% | HCC-2998 colon 82.4% | KM12 colon 40.5%

O=c1[nH]c(NCc2nnnn2-c2ccc(Br)cc2)nc2sc3c(c12)CCCC3
inactive: SR leukemia 86.3% | RPMI-8226 leukemia 87.3% | OVCAR-8 ovarian 81.4% | OVCAR-5 ovarian 100% | OVCAR-4 ovarian 95.2% | SK-OV-3 ovarian 90.6% | IGROV1 ovarian 104% | OVCAR-3 ovarian 97.8% | HS 578T breast 100% | NCI/ADR-RES ovarian 103% | T-47D breast 74.3% | BT-549 breast 104% | MDA-MB-435 melanoma 97.4% | SW-620 colon 93.7% | MCF7 breast 92% | HCT-116 colon 81.2% | HCC-2998 colon 110% | KM12 colon 96.1%

O=C1C2=C(CCN(Cc3ccccc3)C2)N2CCN=C2N1Cc1ccc(C(F)(F)F)cc1
inactive: SR leukemia 49.5% | RPMI-8226 leukemia 19% | OVCAR-8 ovarian 17% | OVCAR-5 ovarian 56.9% | SK-OV-3 ovarian 21% | IGROV1 ovarian 33% | OVCAR-3 ovarian 23.9% | HS 578T breast 36% | NCI/ADR-RES ovarian 16.6% | T-47D breast 24.1% | BT-549 breast 32% | MDA-MB-435 melanoma 24.4% | SW-620 colon 37% | MCF7 breast 21.2% | HCT-116 colon 23% | HCC-2998 colon 23.9% | KM12 colon 39.4%
active: OVCAR-4 ovarian -4.49%

CCCCCOC(=O)c1ccc(NC(=O)CNCC(C)C)cc1
inactive: SR leukemia 82.2% | RPMI-8226 leukemia 73.1% | OVCAR-8 ovarian 96.1% | OVCAR-5 ovarian 98.9% | OVCAR-4 ovarian 101% | SK-OV-3 ovarian 95.4% | IGROV1 ovarian 93.4% | OVCAR-3 ovarian 101% | HS 578T breast 96.9% | NCI/ADR-RES ovarian 101% | T-47D breast 88.8% | BT-549 breast 91.8% | MDA-MB-435 melanoma 99.2% | SW-620 colon 98.5% | MCF7 breast 94.3% | HCT-116 colon 84.9% | HCC-2998 colon 97.9% | KM12 colon 104%

Oc1[nH]c2ccccc2c1/C=c1/cc2c(c(-c3ccc(F)cc3)n1)=Nc1ccccc1-2
active: RPMI-8226 leukemia -40.5% | OVCAR-8 ovarian -19.6% | OVCAR-5 ovarian 0.0696% | OVCAR-4 ovarian -65.1% | SK-OV-3 ovarian -7.93% | IGROV1 ovarian -7.94% | OVCAR-3 ovarian -77% | HS 578T breast -7.82% | NCI/ADR-RES ovarian -18.7% | T-47D breast -37.1% | BT-549 breast -31.3% | MDA-MB-435 melanoma -30.4% | SW-620 colon -10.6% | MCF7 breast -62.4% | HCT-116 colon -61.3% | HCC-2998 colon -63.7%
inactive: SR leukemia 10% | KM12 colon 14.6%

COc1cc(-c2cccc([N+](=O)[O-])c2)c(-c2nc(-c3ccccc3)c(-c3ccccc3)n2C2CC2)cc1OC
inactive: SR leukemia 57.2% | RPMI-8226 leukemia 10.8% | OVCAR-8 ovarian 62.8% | OVCAR-5 ovarian 87.3% | OVCAR-4 ovarian 62.2% | SK-OV-3 ovarian 80% | IGROV1 ovarian 78.5% | OVCAR-3 ovarian 66.5% | HS 578T breast 83.4% | NCI/ADR-RES ovarian 62% | T-47D breast 23.9% | BT-549 breast 47.2% | MDA-MB-435 melanoma 67.4% | SW-620 colon 76.3% | MCF7 breast 34.8% | HCT-116 colon 26.8% | HCC-2998 colon 81.2% | KM12 colon 67.3%

COc1cc(/C=C/c2nc(Nc3ccc(S(=O)(=O)Nc4cc(C)on4)cc3)c3ccccc3n2)ccc1O
inactive: SR leukemia 19.4% | RPMI-8226 leukemia 72.9% | OVCAR-8 ovarian 73.5% | OVCAR-5 ovarian 88.7% | OVCAR-4 ovarian 91% | SK-OV-3 ovarian 86% | IGROV1 ovarian 59.5% | OVCAR-3 ovarian 65.2% | HS 578T breast 78.5% | NCI/ADR-RES ovarian 51% | T-47D breast 58.4% | BT-549 breast 107% | SW-620 colon 39.1% | MCF7 breast 30.7% | HCT-116 colon 54.6% | HCC-2998 colon 81.9% | KM12 colon 31.8%
active: MDA-MB-435 melanoma -44.1%

CCN(CC)CC(=O)Nc1cccc(C(=O)OC(C)C)c1
inactive: SR leukemia 95.2% | RPMI-8226 leukemia 105% | OVCAR-8 ovarian 108% | OVCAR-5 ovarian 104% | OVCAR-4 ovarian 103% | SK-OV-3 ovarian 101% | IGROV1 ovarian 104% | OVCAR-3 ovarian 103% | HS 578T breast 120% | NCI/ADR-RES ovarian 97% | T-47D breast 92% | BT-549 breast 66% | MDA-MB-435 melanoma 102% | SW-620 colon 115% | MCF7 breast 103% | HCT-116 colon 72.8% | HCC-2998 colon 99.5% | KM12 colon 105%

Cc1cnc(Nc2ccc(N3CCN(C)CC3)cc2)nc1Nc1ccc(Cl)c(NS(=O)(=O)C(C)(C)C)c1
inactive: OVCAR-8 ovarian 21.7% | OVCAR-5 ovarian 19.9% | OVCAR-4 ovarian 27.9% | NCI/ADR-RES ovarian 21% | T-47D breast 39.8% | MDA-MB-435 melanoma 31.6%
active: SR leukemia -3.93% | RPMI-8226 leukemia 5.58% | SK-OV-3 ovarian -6.97% | IGROV1 ovarian 6.84% | OVCAR-3 ovarian 9.51% | HS 578T breast -6.51% | BT-549 breast -5.14% | SW-620 colon 1.76% | MCF7 breast 5.84% | HCT-116 colon 8.83% | HCC-2998 colon -48.1% | KM12 colon 8.8%

NC(N)=N/N=C(/c1ccccc1)c1ccccc1F
active: SR leukemia 3.14% | RPMI-8226 leukemia -36.8% | OVCAR-3 ovarian -0.0856% | T-47D breast 3.86% | MDA-MB-435 melanoma -56% | HCT-116 colon -28.7% | HCC-2998 colon 2.85%
inactive: OVCAR-8 ovarian 45.5% | OVCAR-5 ovarian 76.4% | OVCAR-4 ovarian 36.7% | SK-OV-3 ovarian 19.5% | IGROV1 ovarian 20.7% | HS 578T breast 38.5% | NCI/ADR-RES ovarian 59.6% | BT-549 breast 70.8% | SW-620 colon 40% | MCF7 breast 15.9% | KM12 colon 13.8%
